SMN2 splice enh: enhancers of SMN2 splice variant expression; AID 1458; Potency, µM (top dose mostly 46.1 µM), without a hit: at the top dose activity change, positive = activation, usual class: activators; HEK293 SMN2-luciferase splicing reporter, luminescence, 30-36 h; 210,000 compounds, 2.8% hits; also: % of control where 0% means no effect; nearly all actives have a fitted effect of over 55% in size
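HEK293 cells carry an SMN2 minigene-luciferase reporter in which exon 7 inclusion puts luciferase in frame. Cells were seeded at 2000 cells/well, attached for 10-12 hours, then exposed to compounds for 30-36 hours at 37C before ONE-Glo luminescence.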
Rab9 promoter act: activates the Rab9 promoter | Huh7 Rab9 promoter-luciferase reporter, luminescence, 24 h | Potency, µM (titrated, usually from 9.22 µM), for the others: top-dose activation, negative = inhibition, usual class: activators | 320,000 compounds, 2.8% hits | AID 485297; also: % of control where 0% means no effect; nearly all actives have a fitted effect of over 60% in size
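Cell-based reporter: Huh7 stable for Rab9 promoter-driven luciferase, plated in reduced-serum medium with 10% FBS at 1500 cells/well, compound-treated 24 h at 37 °C, luminescence read after 10 min reagent.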
FLuc counter: firefly luciferase modulation, counter-screen for miR-21 project; 360,000 compounds, 6.9% hits; purified FLuc, Km substrates, luminescence inhibition; AID 588342; Potency, µM (titrated, usually from 57.5 µM), inactives show at the highest dose activity change, negative = inhibition, most hits filed as inhibitors;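 also: plate controls were vehicle for no effect and reference inhibitor for full effect; nearly all actives have a fitted effect of over 55% in size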
Target sequence (P08659 whole entry, looked up): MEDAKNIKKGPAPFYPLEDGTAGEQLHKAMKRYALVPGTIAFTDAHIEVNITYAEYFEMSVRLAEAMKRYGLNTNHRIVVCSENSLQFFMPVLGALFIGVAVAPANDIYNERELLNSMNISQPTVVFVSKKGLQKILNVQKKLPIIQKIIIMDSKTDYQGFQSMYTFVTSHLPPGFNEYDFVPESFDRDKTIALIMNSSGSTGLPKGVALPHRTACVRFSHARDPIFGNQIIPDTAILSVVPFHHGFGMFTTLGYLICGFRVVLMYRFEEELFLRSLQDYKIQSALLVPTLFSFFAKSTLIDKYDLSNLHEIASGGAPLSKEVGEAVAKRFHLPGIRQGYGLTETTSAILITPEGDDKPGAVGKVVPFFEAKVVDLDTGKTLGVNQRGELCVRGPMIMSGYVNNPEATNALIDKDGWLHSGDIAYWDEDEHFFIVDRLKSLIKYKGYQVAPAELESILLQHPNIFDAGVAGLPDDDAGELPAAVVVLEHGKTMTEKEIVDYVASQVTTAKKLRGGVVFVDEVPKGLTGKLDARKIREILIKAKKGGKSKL
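Purified P. pyralis luciferase (10nM final) with 10uM D-luciferin and 10uM ATP (Km levels) in 50mM Tris acetate pH 7.5, 10mM Mg acetate, 0.01% Tween-20, 0.05% BSA; qHTS 6-point titration, ~60 µM downward; luminescence read.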
NPC1 prom act: activators of NPC1 promoter | 320,000 compounds, 2.4% hits | Huh7 NPC1 promoter luciferase reporter, 24 h | Potency, µM (highest dose often 9.22 µM), for inactives: at the highest dose activation, hits mostly activators; also: % of control where 0% means no effect; nearly all actives have a fitted effect of over 60% in size
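Stable NPC1-promoter luciferase Huh7 line; cpd (DMSO) 24 h, 37 °C, 5% CO2; Amplite luciferase reagent 10 min RT; luminescence readout. qHTS format.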
ELG1 genotoxic: inducers of genotoxicity in HEK293T ELG1-luciferase cells. HEK293T ELG1-luciferase reporter, luminescence, 16 h. Potency, µM (doses to about 46 µM), inactives show top-dose activity change, positive = activation, usual class: activators. 330,000 compounds, 1.3% hits. AID 504466; also: % of control where 0% means no effect; nearly all actives have a fitted effect of over 60% in size
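DMSO vehicle served as control against compound-treated ELG1-luciferase HEK293T cells; exposure lasted 16 hr at 37 °C and 5% CO2, followed by ONE-Glo luminescence detection after 30 min.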
* = called active by the depositor; u = inconclusive; x = no result given; [ ] = remark or other dose. Shown are actives, neighbours in structure and some others; about 7.5% of the full set was active somewhere. Calls follow the shape of the dose curve; as a rule, active = well fitted curve in the direction sought with a large enough effect; inconclusive = small, poorly fitted or top-dose-only effect, or another doubt; inactive = no such curve, though single readings can be large; an effect the other way counts as inactive or inconclusive. Potency is read from the fitted curve at half-maximal effect.

SMILES | SMN2 splice enh | Rab9 promoter act | FLuc counter | NPC1 prom act | ELG1 genotoxic
CCC(O)c1cc2c(cc1NC(=O)c1ccc(C)cc1)OCCO2 (configuration not stated) | -3.6% | 1.7% | u | 17.3% | 10.4%
CCOCCCNC(=O)c1cc2c(s1)-c1ccccc1SC2 | x | 4.9% | 16.9µM* | 1.2% | 2.2%
COC(=O)CCNC(=O)c1ccc2nc(Cc3ccc(OC)c(OC)c3)oc2c1 | x | u | 16.9µM* | u | 18.5%
COC(=O)c1cnn(-c2nc(-c3ccccc3)cs2)c1N | x | u | 2.69µM* | u | u
CC(C)(C)c1nnc(NC(=O)COc2ccc3c(c2)OCO3)s1 | x | u | 12µM* | 3.55µM* | u
Nc1nc(C2CC2)c(Sc2sc(N)nc2C2CC2)s1 | 15.8µM* | -3.5% | -1.3% | 0.9% | -6.4%
Cc1ccc2nc(CCc3nc4ccc(C)cc4[nH]3)[nH]c2c1 | x | -1.3% | -7.8% | 1.5% | -2.3%
O=C(NCc1ccco1)c1ccccc1-c1ccccc1 | -11.6% | 1.2% | 0.0% | -1.7% | -2.8%
COc1ccc(NCC(=O)N/N=C/C=C\c2ccccc2)cc1 | 37.9% | 2.3% | u | -3.7% | -1.7%
O=C(O)CCCN1C(=O)/C(=C/C=C/c2ccco2)SC1=S | x | -1.4% | 26.9µM* | -2.4% | 3.6%
CC(=O)N1CCN(C(=O)c2oc3ccccc3c2C)CC1 | x | 8.3% | 2.6% | 0.3% | 10.9%
c1ccc2oc(-c3[nH]ncc3CN3CCSCC3)cc2c1 | x | 3.6% | -1.9% | 0.9% | -0.8%
CCOc1ccc(/C=C/c2nc3ccccc3n2S(=O)(=O)c2ccc(Br)cc2)cc1 | 2.82µM* | x | 0.849µM* | x | x
Cc1cccc(C)c1OCCSc1n[nH]c(N)n1 | -1.2% | 1.7% | 2.7% | -0.1% | 2.0%
COc1ccccc1Nc1nnc(SCC(=O)c2c(N)n(C3CC3)c(=O)[nH]c2=O)s1 | x | x | x | x | 0.8%
CCOc1ccc(C(=O)Nc2ccc(Cc3ccncc3)cc2)cc1Br | -80.9% | -2.2% | u | -2.3% | 5.0%
CCn1c(SCC(=O)c2[nH]c(C)c(C(C)=O)c2C)nnc1-c1ccncc1 | -24.5% | 0.4% | -2.6% | 1.7% | -4.1%
COC(=O)c1ccccc1NC(=O)c1ccc(-c2ccccc2F)o1 | 5.01µM* | u | 3.4% | 3.16µM* | u
O=C(/C=C/c1cccs1)c1ccc(NC(=O)c2ccccc2F)cc1 | 3.7% | 20.0% | 3.01µM* | 12.1% | 21.7%
COc1ccc(C2=NCCn3nc4cc(C(F)(F)F)ccc4c32)cc1 | x | -4.4% | -11.4% | 2.3% | 7.6%
O=Cc1ccccc1OCCCOc1cccc2cccnc12 | x | 23.4% | 13.5µM* | 21.7% | 5.8%
Cc1ccc2cc(CN(CCN(C)C)C(=O)Nc3ccc(Cl)cc3)c(=O)[nH]c2c1 | x | 2.4% | 10.7µM* | -0.1% | -0.8%
CCc1ccc(C(=O)Nc2cccc(-c3nn[nH]n3)c2)s1 | x | 23.2% | 1.51µM* | 1.6% | 0.1%
CC1CCN(c2ccc(-c3cccs3)nn2)CC1 | x | 1.41µM* | 0.0757µM* | u | 0.231µM*
Cc1ccc(CN2CCN(CC(=O)NCCCN3CCN(c4ccc(F)cc4)CC3)C2=O)cc1 | -71.5% | -6.2% | 4.4% | -10.6% | -5.4%
SMILES | SMN2 splice enh | Rab9 promoter act | FLuc counter | NPC1 prom act | ELG1 genotoxic
COc1cccc(-c2cc(C(=O)N3CCN(c4ccc(F)cc4)CC3)no2)c1 | 7.6% | u | -16.5% | 0.0% | 12.8%
Cc1cccc(Nc2nnc(SCC(=O)NCc3cccs3)s2)c1 | 5.0% | 11.1% | 10.7µM* | 7.4% | 5.5%
CC(=O)Oc1ccc(-c2csc(Nc3cccc(C)n3)n2)cc1 | x | u | 3.38µM* | 2.24µM* | 13µM*
c1ccc(C2Oc3ccccc3C3CC(c4cccs4)=NN32)cc1 (configuration not stated) | u | 11.2% | u | 3.4% | 7.5%
O=C(CSC(=S)N1CCCC1)c1ccccc1 | x | 0.398µM* | 1.07µM* | 0.631µM* | 0.58µM*
COc1ccc(C(=O)N/N=C/c2cc3ccccc3[nH]c2=S)cc1 | -17.4% | 9.0% | u | 3.6% | 0.4%
C/C=C/c1ccc(OCCOc2ccc(C=O)cc2)c(OC)c1 | -2.1% | -0.8% | -12.5% | 1.2% | 4.2%
O=C(COc1ccccc1)Nc1cccc(-c2cn3cccnc3n2)c1 | x | u | 15.1µM* | 14.0% | -7.4%
C(=N\Nc1ncnc2nc[nH]c12)/c1cccs1 | 35.5µM* | u | 13.5µM* | u | 16.4µM*
CC(NC(=O)c1ccc(C(C)(C)C)cc1)C(=O)O (configuration not stated) | u | -0.1% | u | -2.6% | 1.1%
O=C(O)c1ccccc1C(=O)O | -8.9% | -2.2% | -13.8% | 4.3% | 1.1%
CCCS(=O)(=O)c1nc(S(=O)(=O)c2ccc(C)cc2)c(NCc2ccc3c(c2)OCO3)s1 | -13.9% | -1.1% | 0.0% | 6.0% | 2.2%
Brc1cccc(-c2nnc(-c3ccccc3)o2)c1 | 17.8µM* | 1.41µM* | 3.01µM* | 2µM* | 3.26µM*
Cn1c(=O)n(C)c2cc(S(=O)(=O)NCc3ccccc3)ccc21 | -15.9% | 2.5% | 4.1% | 1.3% | -1.4%
CS(=O)(=O)NCc1ccc(C(=O)NC2CCCCC2)cc1 | -0.3% | -4.2% | 3.7% | -0.6% | 1.4%
O=C(Nc1ccc(SC(F)F)cc1)c1ccc2c(=O)n3c(nc2c1)CCC3 | x | u | 2.39µM* | 17.8% | 11.0%
O=C(Nc1ccc(N2CCOCC2)cc1)c1ccc([N+](=O)[O-])cc1 | -7.1% | 12.5% | 1.0% | 6.9% | 6.1%
C/C(=N\Nc1ccccc1C)c1cccnc1 | x | 3.8% | 16.9µM* | 2.0% | 10.8%
Cc1ccc(/C=C/C(=O)NC2CCCCCCC2)o1 | u | u | 23.9µM* | 27.6% | u
CCc1nc(-c2ccccc2O)n(-c2ccccc2)n1 | -15.8% | -7.7% | 0.1% | -2.6% | -0.1%
Cc1cnc(NC(=O)COc2cccc3c2OC(C)(C)C3)s1 | 20µM* | -0.5% | -4.2% | -2.5% | -3.4%
Cc1cccc(N2CCN(C(=O)c3ccc4ncsc4c3)CC2)c1C | u | -7.0% | u | -11.7% | u
COc1ccc(/C=C/C(=O)C(C(N)=O)=C2SCCS2)cc1 | -72.1% | 19.9% | 9.53µM* | 16.0% | 5.0%
CSc1ccccc1NC(=O)c1noc2c1CCC2 | -5.4% | 24.4% | u | 5.0% | 14.6µM*
O=C(O)C1CCCCC1C(=O)NCCc1ccc(Cl)cc1 (configuration not stated) | x | 2.4% | 9.5%[2.3 µM] | 0.5% | 2.7%
O=C(Cn1nnc(-c2ccccc2Cl)n1)N1CCCCC1 | x | 3.98µM* | 16.9µM* | u | u
